BAZ2B inh: qHTS Assay for Inhibitors of BAZ2B. AlphaScreen BAZ2B-H3K14Ac peptide displacement. Potency, µM (series often up to 114 µM), for inactives: at the top dose activity change, negative = inhibition, hits mostly inhibitors. 360,000 compounds, 4.4% hits. AID 504333, 2011; also: % is scaled to controls: 0 for no effect and ±100 for the full control effect; nearly all actives have a fitted effect of over 60% in size
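BAZ2B (50 nM) with biotin-H3(5-23)K14Ac peptide (50 nM) in PBS pH 7.4, 0.01% Tween-20, preformed 30 min, then compound 30 min at room temperature; top concentration 110uM. AlphaScreen streptavidin donor/nickel chelate acceptor beads (10 ug/mL final), 20 min dark, signal read.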
PLK1 PBD block: qHTS for Inhibitors of PLK1-PDB (polo-like kinase 1 - polo-box domain): Primary Screen; Plk1 PBD binding of FITC phosphopeptide, fluorescence polarization; Potency, µM, without a hit: max response, negative = inhibition, hits mostly inhibitors; 360,000 compounds, 2.8% hits; AID 720504, 2013; also: series mostly up to about 57 µM; % is scaled to controls: 0 for no effect and ±100 for the full control effect; nearly all actives have a fitted effect of over 65% in size
G9a block: qHTS Assay for Inhibitors of Histone Lysine Methyltransferase G9a | Potency, µM (titrated, usually from 102 µM), for the others: at the highest dose activity, negative = inhibition, most hits filed as inhibitors | G9a H3K9 monomethylation, AlphaScreen, 2 h | 350,000 compounds, 8.8% hits; also: % is scaled to controls: 0 for no effect and ±100 for the full control effect; nearly all actives have a fitted effect of over 75% in size
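AlphaScreen detection with an anti-monomethyl H3K9 antibody quantified product after a 2 h room-temperature reaction containing 500 nM biotinylated H3K9 peptide, 20 µM SAM and 20 nM enzyme, which had been preincubated 15 min with compound.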
Sfp PPTase inh: qHTS Assay for Inhibitors of Bacillus subtilis Sfp phosphopantetheinyl transferase (PPTase). 4'-phosphopantetheinyl transferase ffp (Bacillus subtilis), Q9F4F7. Biochemical Sfp PPTase activity, qHTS. Potency, µM, inactives show largest response in the series, negative = inhibition, most hits filed as inhibitors. 310,000 compounds, 3.5% hits. AID 1490, 2009;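 also: the enzyme is Sfp with the accession as filed and its product quenches rhodamine fluorescence; 0% = enzyme reaction without inhibitor and -100% = no enzyme wells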
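Fluorescence-quenching assay: 15 nM Sfp-PPTase preincubated 15 min at room temperature with compound, then 5 uM rhodamine-CoA and 12.5 uM BHQ-2-labelled YbbR peptide added. Fluorescence (ex 525/em 598 nm) read at start and after 30 min; difference gives rate.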
HP1b binding inh: HTS for Inhibitors of HP1-beta Chromodomain Interactions with Methylated Histone Tails | Chromobox protein homolog 1 (Homo sapiens), P83916 | AlphaScreen HP1-beta / biotin-H3K9me3 peptide binding | Potency, µM (series often up to 114 µM), for the others: at the highest dose activity change, negative = inhibition, hits mostly inhibitors | 390,000 compounds, 0.56% hits; also: nearly all actives have a fitted effect of over 70% in size
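Compound inhibition of the preformed complex between 50 nM HP1-beta and 50 nM biotinylated H3K9me3 peptide was read by AlphaScreen. Buffer was PBS pH 7.4 with 0.01% Tween-20. Incubations ran 30 min at room temperature, with 10 ug/mL donor/acceptor beads.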
JMJD2A Tudor inh: qHTS Assay for Inhibitors of JMJD2A-Tudor Domain; Lysine-specific demethylase 4A (Homo sapiens), O75164; AlphaScreen JMJD2A-Tudor / H3K4me3 peptide binding; Potency, µM (doses to about 114 µM), inactives show at the top dose activity change, negative = inhibition, most hits filed as inhibitors; 390,000 compounds, 4.4% hits; AID 504339, 2011; also: % is scaled to controls: 0 for no effect and ±100 for the full control effect; nearly all actives have a fitted effect of over 50% in size
Target sequence (O75164 whole entry, looked up, the tested form may be a part): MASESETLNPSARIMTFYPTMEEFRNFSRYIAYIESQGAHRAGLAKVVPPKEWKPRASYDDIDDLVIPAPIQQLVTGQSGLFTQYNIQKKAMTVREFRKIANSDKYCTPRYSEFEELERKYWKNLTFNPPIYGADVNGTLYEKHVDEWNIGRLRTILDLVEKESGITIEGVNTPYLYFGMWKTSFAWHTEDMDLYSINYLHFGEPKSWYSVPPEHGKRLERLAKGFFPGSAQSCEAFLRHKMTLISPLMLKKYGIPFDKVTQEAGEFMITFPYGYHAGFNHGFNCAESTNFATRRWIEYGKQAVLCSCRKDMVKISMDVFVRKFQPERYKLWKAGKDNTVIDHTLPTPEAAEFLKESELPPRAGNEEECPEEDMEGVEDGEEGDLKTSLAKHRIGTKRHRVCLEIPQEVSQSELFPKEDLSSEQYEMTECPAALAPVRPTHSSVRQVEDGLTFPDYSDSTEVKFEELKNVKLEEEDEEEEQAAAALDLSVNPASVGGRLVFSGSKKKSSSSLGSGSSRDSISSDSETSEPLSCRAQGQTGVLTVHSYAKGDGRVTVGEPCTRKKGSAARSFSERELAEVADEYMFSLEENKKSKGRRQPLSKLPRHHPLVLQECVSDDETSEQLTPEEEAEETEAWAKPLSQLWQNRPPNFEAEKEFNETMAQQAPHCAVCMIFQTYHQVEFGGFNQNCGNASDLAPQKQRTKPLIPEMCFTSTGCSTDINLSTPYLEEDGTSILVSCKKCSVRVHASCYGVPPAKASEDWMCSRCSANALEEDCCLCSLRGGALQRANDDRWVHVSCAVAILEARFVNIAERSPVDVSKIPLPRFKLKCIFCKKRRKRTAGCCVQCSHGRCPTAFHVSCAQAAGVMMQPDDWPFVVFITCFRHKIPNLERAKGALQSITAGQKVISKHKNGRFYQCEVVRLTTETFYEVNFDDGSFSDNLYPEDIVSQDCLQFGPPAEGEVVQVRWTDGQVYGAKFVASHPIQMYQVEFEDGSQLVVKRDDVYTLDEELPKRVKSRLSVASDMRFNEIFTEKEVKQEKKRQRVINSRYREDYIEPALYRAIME
Active calls of the source: *; u = inconclusive; x = no result shown; ! = not confirmed by another sample; [ ] = remark or other dose. Rows were chosen to be rich in hits. Some 12% of all compounds tested hit in one or more screens of this group. Calls follow the shape of the dose curve; as a rule, active = well fitted curve in the direction sought with a large enough effect; inconclusive = small, poorly fitted or top-dose-only effect, or another doubt; inactive = no such curve, though single readings can be large; an effect the other way counts as inactive or inconclusive. Potency is read from the fitted curve at half-maximal effect.

SMILES	BAZ2B inh	PLK1 PBD block	G9a block	Sfp PPTase inh	HP1b binding inh	JMJD2A Tudor inh
CCn1ncc(NC(=S)NCCc2ccc(OC)c(OC)c2)c1C(N)=O	-22.5%	0.6%	u	-8.0%	32.5%	2.0%
Cc1sc(NC(=O)c2cc(-c3ccccc3)nc3ccccc23)c(C(N)=O)c1C	-28.7%	-2.3%	15.5%[59 µM]	-12.3%	19.2%	-14.5%
CN(C(=O)Nc1ccc(Cl)c(Cl)c1)c1ccccc1C(=O)O	-12.0%	-6.2%	56.2µM*	-25.1%	6.5%	5.2%
Cc1cc(NC(=O)CSc2nnc(C3COc4ccccc4O3)n2N)no1 (stereo not given)	-17.8%	7.52µM*	u	u	-6.9%	-19.1%[11.4 µM]
Nc1ccc(SC(F)(F)F)cc1	5.4%	-13.5%	50.1µM*	-3.7%	29.4%	1.4%
Cc1ccc(C2=NNC3(CCOC(C)(C)C3)S2)cc1 (stereo not given)	-35.9%	-11.1%	28.2µM*	-1.1%	-30.4%	u
Cc1ccc(N=Nc2c(N)nn3c(N)c(C#N)c(C)nc23)cc1	-38.6%	-7.5%	-39.0%	-4.8%	65.8%	56.2µM*
CCOCCCNC(=S)NCCCNc1nc2c(C)c(C)ccc2cc1C#N	-3.0%	-21.1%	56.2µM*	u	26.0%	-9.0%
Cc1nc2ccc(C(=O)N/N=C/c3cc([N+](=O)[O-])ccc3O)cc2[nH]1	35.5µM*	-18.1%	-40.3%	-12.9%	55.7%	56.2µM*
COc1cc2c(cc1OC)[C@@H]1O[C@](c3ccsc3)(C2)Oc2cc(C)n(-c3ccccc3)c(=O)c21	-1.0%[22.9 µM]	x	-13.9%[2.33 µM]	9.5%	x	x
COc1ccccc1C(=O)NC1=NC(c2ccc(Br)cc2)CC(=O)N1 (stereo not given)	-3.7%	x	8.3%[59 µM]	x	14.5%	-17.4%
CCn1cc(CCC(=O)O)c(C)n1	4.8%	-21.2%	44.7µM*	-16.6%	20.1%	-14.7%
CCOc1ccccc1NC(=O)c1sc2nc3n(c(=O)c2c1C)CCCCC3	5.1%	x	-1.2%[59 µM]	x	5.8%	-12.2%
O=C(NNC(=S)NC(=O)c1ccccc1[N+](=O)[O-])c1ccccc1O	u	-20.4%	-38.4%	22.6%	28.5%	89.1µM*
O=C(O)/C=C\C(=O)Nc1ccc(Oc2ccccc2)cc1	-21.7%	-2.3%	u	12.5%	34.7%	-14.7%
Cc1cc(/C=C2\C(=N)N3N=C(C(C)C)SC3=NC2=O)c(C)n1-c1ccccc1	3.1%	-14.7%	-36.9%	12.4%	36.5%	-6.3%
O=C(N/N=C/c1cc(Br)c(Br)o1)c1cccnc1	u	-25.3%	u	31.6µM*	-2.9%	u
CN(C)c1ccc(C2CC(=O)NC3=C2C(=O)CC(C)(C)C3)cc1 (stereo not given)	-19.2%	-5.7%	u	12.0%	7.8%	-17.4%
CCSc1nnc(SCC(=O)N2CCN(C(=O)c3ccco3)CC2)s1	-18.6%	-5.2%	-18.4%	-3.7%	25.2%	-6.2%
CC1(C)c2ssc(=S)c2-c2ccccc2N1C(=O)CSC1=NCCS1	25.1µM*	-15.3%	25.1µM*	-4.3%	u	8.91µM*
Cc1c(-c2ccc(Cl)cc2)[n+](=O)c(-c2ccccc2)cn1[O-]	-11.6%	2.1%	-0.3%	17.3%	43.5%	4.7%
CCOc1ccc(NC(=O)c2c[nH]n3c(=O)cc(C4CCN(C(=O)OC(C)(C)C)CC4)nc23)cc1	-8.7%	u	11.2µM*	0.9%	14.2%	-22.8%
CCC(C)N(C)C1CCN(C(=S)Nc2cccc(SC)c2)CC1 (stereo not given)	-12.3%	-27.3%	u	56.2µM*	16.0%	-25.0%
CCCOc1ccc(C(=O)Nc2cc3nn(-c4ccc(CC)cc4)nc3cc2C)cc1	-6.8%	x	2.5%[59 µM]	x	21.7%	-4.9%
c1ccc(Oc2cccc(CN3CCCCC3)c2)cc1	u	-7.2%	-10.2%	-2.6%	10.0%	-12.0%
SMILES	BAZ2B inh	PLK1 PBD block	G9a block	Sfp PPTase inh	HP1b binding inh	JMJD2A Tudor inh
COc1ccc2c(c1)c(C(=O)CN1CCc3ccccc3C1)c(C)n2C	-5.3%	-11.0%	44.7µM*	4.3%	26.1%	u
CC1Cc2ccccc2N1CC(=O)Nc1ccc(S(=O)(=O)N(C)C)cc1 (stereo not given)	u	-6.9%	u	-28.9%	28.5%	-22.1%
Cn1nc([N+](=O)[O-])nc1Sc1cccc2cccnc12	-2.0%	16.8µM*	6.2%[0.501 µM]	u	37.2%	-1.4%
COC1=C/C(=C/c2c(N)n3nc(CC(=O)N4CCCCC4)sc3nc2=O)C=CC1=O	-22.0%	37.3%	u	8.7%	19.6%	-13.1%
CCN(CC)C(=O)C1CCN(Cc2ccc(OCc3ccccc3)cc2)CC1	u	-1.9%	10µM*	-6.7%	u	22.4µM*
Cc1cccc(N2C(S)=C(C#N)C(=O)NC2c2ccco2)c1 (stereo not given)	-7.9%	u	x	-7.1%	12.0%	-16.3%
CCOc1ccc(CCNC(=O)COC(=O)c2nc3nc(C)cc(C)n3n2)cc1OCC	-2.7%	-9.2%	18.0%[59 µM]	10.7%	28.8%	-14.9%
O=C(O)c1cc(=O)cc(C(=O)O)[nH]1	-38.0%	-10.7%	1.68µM*!	39.8µM*	44.1%	-9.6%
O=C(N/N=C/c1ccc(N2CCOCC2)s1)c1ccccc1Br	-26.2%	-4.9%	u	35.5µM*	23.5%	-9.4%
O=C(Nc1ccccc1Cl)c1ccc(=O)[nH]n1	7.6%	-8.0%	-7.8%[2.33 µM]	9.4%	32.1%	-11.2%
COc1ccc(C2C(C(=O)c3cccs3)=C(O)C(=O)N2CCN2CCOCC2)c(OC)c1 (stereo not given)	-19.6%	-6.9%	50.1µM*	9.2%	8.8%	-22.5%
CSc1ccc(S(=O)(=O)N2CCC(C(=O)Nc3ccc(NC(C)=O)cc3)CC2)cc1	1.0%	-10.9%	39.8µM*	-2.2%	12.0%	-15.8%
S=C1CCSc2ccc(Cl)cc2N1	-1.4%	-3.0%	5.5%[59 µM]	12.0%	38.0%	-4.8%
C=CCC(C)(O)C(=O)OCC (stereo not given)	x	x	x	8.8%	x	x
COC(=O)C1=C(CN2CCCc3ccccc32)NC(=O)NC1c1ccc(F)cc1 (stereo not given)	u	-18.8%	20µM*	-5.7%	11.2%	u
O=C(Nc1ncc2c(n1)-c1ccccc1CC2)c1ccc(Cl)cc1	5.9%	-3.4%	-5.4%[0.0925 µM]	0.4%	10.9%	u
Cc1ccc(S(=O)(=O)Nc2cccc(-c3ccc(N4CCCCCC4)nn3)c2)cc1	-23.6%	-5.8%	16.5%	-6.4%	24.2%	4.3%
O=C(NCC(c1cccs1)S(=O)(=O)c1cccs1)c1cccc(F)c1 (stereo not given)	0.4%	x	-3.1%[59 µM]	x	7.0%	5.8%
O=C(NCCCCc1ccccc1)C12CN(Cc3ccccc3)CC1C(c1ccc([N+](=O)[O-])cc1)=NO2 (stereo not given)	15.1%	0.5%	u	28.2µM*	13.7%	u
C#CCOCCOCCOCCNc1nc(N2CCN(C(=O)[C@H](CCC(=O)O)n3cc(C(N)Cc4ccc(O)cc4)nn3)CC2)nc(N2CCN(C(=O)[C@H](CCC(=O)O)n3cc(C(N)CC(C)C)nn3)CC2)n1 (stereo not given in full)	50.1µM*	-8.1%	u	-18.5%	-1.1%	31.6µM*
CCC1(c2ccc(F)cc2)NC(=O)N(CC(=O)Nc2ccc(C(N)=O)cc2)C1=O (stereo not given)	-6.1%	-4.6%	-14.4%	22.0%	-2.6%	-14.3%
